Screens (PubChem)
Tau fibril FP: blocks human tau fibril formation measured by polarization; P10636; K18 P301L tau heparin fibrillization, Alexa594 FP, 6 h; Potency, µM (top dose mostly 57.7 µM), for inactives: at the top dose activity, negative = inhibition, usual class: inhibitors; 280,000 tested, 0.39% active; AID 1468; note: nearly all actives have a fitted effect of over 55% in size
Target sequence (P10636 561-689 P618L limits assumed): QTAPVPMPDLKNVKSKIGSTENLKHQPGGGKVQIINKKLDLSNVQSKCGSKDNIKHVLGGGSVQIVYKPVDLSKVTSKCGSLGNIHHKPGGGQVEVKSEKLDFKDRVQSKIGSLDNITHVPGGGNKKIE
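Recombinant K18 P301L […], labeled with Alexa 594 at 0.24 uM over 15 uM unlabeled; heparin inducer 20 uM final; 37 C, 6 hr; FP endpoint.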
PLK1 PBD inh: PLK1 (human) polo-box domain binding inhibition. Plk1 PBD binding of FITC phosphopeptide, fluorescence polarization. AID 720504. 360,000 tested, 2.8% active. P53350. Potency, µM, without a hit: max response, negative = inhibition, usual class: inhibitors; note: series mostly up to about 57 µM; nearly all actives have a fitted effect of over 65% in size
VDR inhibitor: inhibitors of human vitamin D receptor; 400,000 tested, 0.93% active; VDR-SRC2-3 peptide fluorescence polarization, 2 h; P11473; AID 504847; Potency, µM, inactives show max response, negative = inhibition, most hits filed as inhibitors
Target sequence (P11473 whole entry, looked up): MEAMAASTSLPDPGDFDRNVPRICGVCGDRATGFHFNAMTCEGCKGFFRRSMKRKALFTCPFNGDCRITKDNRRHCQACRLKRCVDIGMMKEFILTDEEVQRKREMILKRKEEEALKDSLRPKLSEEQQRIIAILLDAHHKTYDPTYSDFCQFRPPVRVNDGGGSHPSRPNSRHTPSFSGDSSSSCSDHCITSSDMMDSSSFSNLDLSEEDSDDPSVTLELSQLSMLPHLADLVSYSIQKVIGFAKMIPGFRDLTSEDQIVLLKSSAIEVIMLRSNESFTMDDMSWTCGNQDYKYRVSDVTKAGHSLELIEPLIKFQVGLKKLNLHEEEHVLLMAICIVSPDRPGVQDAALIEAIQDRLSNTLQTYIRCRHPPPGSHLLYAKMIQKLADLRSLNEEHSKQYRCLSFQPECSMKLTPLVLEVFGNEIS
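Inhibition of the VDR/SRC2-3 peptide interaction is quantified by fluorescence polarization. Compounds (23 nl, pintool) incubate with the reagents for 2 hours at ambient room temperature.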
Sfp inh: inhibitors of Bacillus subtilis Sfp phosphopantetheinyl transferase. Q9F4F7. Biochemical Sfp PPTase activity, qHTS. Potency, µM, for inactives: largest response in the series, negative = inhibition, actives largely listed as inhibitors. 310,000 tested, 3.5% active. AID 1490;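 note: the enzyme is Sfp with the accession as filed and its product quenches rhodamine fluorescence; 0% = enzyme reaction without inhibitor and -100% = no enzyme wells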
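Reaction rates are the 30-min fluorescence difference (ex 525, em 598 nm) in wells containing 15 nM Sfp, 5 uM rhodamine-CoA and 12.5 uM BHQ-2-YbbR at pH 7.6 with 10 mM MgCl2.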
Tau ThT inhib: inhibitors of human tau fibril formation, thioflavin T binding; recombinant tau K18 P301L, heparin-induced fibrillization, ThT fluorescence; Potency, µM (highest dose often 57.4 µM), for inactives: top-dose activity, negative = inhibition, hits mostly inhibitors; 270,000 tested, 2.1% active; AID 1460; note: nearly all actives have a fitted effect of over 55% in size
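Using a mix of unlabeled (15 uM) and Alexa 594-labeled (0.24 uM) tau K18 P301L, heparin-triggered fibrillization over 6 hr at 37 C was scored by ThT fluorescence.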
Tau fluor counter: counter-screen for tau fibril formation inhibitors | tau K18 P301L Alexa594 fluorescence, heparin fibrillization | Potency, µM (doses to about 57.7 µM), for the others: top-dose activity change, negative = decrease | 280,000 tested, 0.93% active; note: nearly all actives have a fitted effect of over 55% in size
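Human tau K18 P301L (15 uM unlabeled, 0.24 uM Alexa 594-labeled) in 100 mM sodium acetate pH 7 with 20 uM heparin, 6 hr at 37 C. ThT 30 uM added, 1 hr ambient; Alexa 594 FP and total fluorescence read at 555/632 nm.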
An asterisk follows results filed as active; ! = repeats disagree; [ ] = remark or other dose. Hits are enriched below; roughly 6% of the tested compounds scored in any of these assays. Calls come from the whole dose curve; as a rule, active = well fitted curve in the direction sought with a large enough effect; inconclusive = small, poorly fitted or top-dose-only effect, or another doubt; inactive = no such curve, though single readings can be large; an effect the other way counts as inactive or inconclusive. Unless noted, % is set by controls: 0 for no effect and ±100 for the full control effect; potency is the fitted concentration of half-maximal effect.

How did Cn1c(=S)ccc2ccccc21 do in these assays?
Tau fibril FP: -11.5%; PLK1 PBD inh: 26.7µM*; VDR inhibitor: -25.8%; Sfp inh: 44.7µM*; Tau ThT inhib: inconclusive; Tau fluor counter: -7.4%

Results for CC(=O)OC1C=C[C@]2(C)C(CC(OC(C)=O)[C@@]3(C)C4=CC(=O)OC(c5ccoc5)[C@]4(C)CCC23)C1(C)C (stereo partly drawn) ?
Tau fibril FP: -1.7%; VDR inhibitor: 56.2µM*; Sfp inh: -17.9%; Tau ThT inhib: inconclusive; Tau fluor counter: inconclusive

What do the screens show for `COc1ccc(/C=C2/SC(=S)N(NS(=O)(=O)c3ccccc3)C2=O)cc1`?
PLK1 PBD inh: inconclusive; VDR inhibitor: inconclusive; Sfp inh: 3.2%

Results for COc1ccc(N2CCN(CC(=O)Nc3cc(C)cc(C)c3)CC2)cc1 ?
PLK1 PBD inh: -3.2%; VDR inhibitor: 2.8%; Sfp inh: 12.3%

Results for COc1cccc(C(=O)N2CC(=O)Nc3ccc(C)cc3C2c2ccc(F)cc2)c1OC (stereo not drawn) ?
Tau fibril FP: inconclusive; VDR inhibitor: 2.0%; Tau ThT inhib: -1.9%; Tau fluor counter: -2.0%

How did CCOc1ccc(NC(=O)NCCN2CCN(c3cc(Cl)ccc3C)CC2)cc1 do in these assays?
Tau fibril FP: inconclusive; VDR inhibitor: -19.1%; Tau ThT inhib: inconclusive; Tau fluor counter: 14.1µM*[quencher]

Results for Cc1cc(-c2ccco2)c(C#N)c2nc3ccccc3n12 ?
Tau fibril FP: 6.3%; PLK1 PBD inh: -25.9%; VDR inhibitor: -0.8%; Sfp inh: 50.1µM*; Tau ThT inhib: -15.0%; Tau fluor counter: -6.6%

How did CCc1cccc(NC(=O)Cn2c(=O)n(CC(=O)NCCc3ccccc3)c(=O)c3ccccc32)c1 do in these assays?
Tau fibril FP: -6.2%; VDR inhibitor: -14.6%; Tau ThT inhib: 9.8%; Tau fluor counter: -8.4%

Results for CCOC(CNC(=O)C(=O)Nc1cc2c3c(c1)CCC(=O)N3CCC2)OCC ?
PLK1 PBD inh: -10.2%; VDR inhibitor: -6.0%; Sfp inh: 25.0%

How did Cc1nc(Nc2ccc(Cl)cc2)c2nnn(Cc3ccccc3)c2n1 do in these assays?
Tau fibril FP: -4.0%; PLK1 PBD inh: 26.7µM*; VDR inhibitor: -1.8%; Sfp inh: 20.8%; Tau ThT inhib: 3.5%; Tau fluor counter: -11.2%

How did COc1cccc(/C=C/C(=O)OCC(=O)Nc2cccc(S(=O)(=O)NC3=NCCCCC3)c2)c1 do in these assays?
PLK1 PBD inh: 2.8%; VDR inhibitor: 7.1%

Results for c1cc2c(cc1C1CCCCC1)c1c3n2CCN[C@H]3CCC1 ?
Tau fibril FP: 4.5%; VDR inhibitor: -12.8%; Sfp inh: 5.62µM*; Tau ThT inhib: inconclusive; Tau fluor counter: -27.0%

Results for COc1ccc(NC(=O)CN2C(=O)NC(C)(C3CC3)C2=O)cc1S(=O)(=O)N1CCCCC1 (stereo not drawn) ?
PLK1 PBD inh: -13.3%; VDR inhibitor: -15.2%

How did CCCc1c(C)[nH]c2ccc(C(=O)O)cc2c1=S do in these assays?
Tau fibril FP: -13.5%; PLK1 PBD inh: 13.4µM*; VDR inhibitor: -27.2%; Sfp inh: 25.1µM*; Tau fluor counter: -5.0%

How did O=C(O)c1cc(-c2cccs2)nn1-c1cccc(Cl)c1 do in these assays?
Tau fibril FP: -3.8%; PLK1 PBD inh: -18.2%; VDR inhibitor: -27.2%; Sfp inh: 89.1µM*; Tau ThT inhib: -13.2%; Tau fluor counter: -14.3%

Results for CC12CCC3c4ccc(OCc5ccccc5)cc4CCC3C1CC(O)C2O (stereo not drawn) ?
Tau fibril FP: 4.8%; VDR inhibitor: 3.5%; Sfp inh: -36.2%; Tau ThT inhib: inconclusive; Tau fluor counter: -28.7%

Results for O=C(CSc1ccc2nnc(-c3cccnc3)n2n1)NCc1ccco1 ?
Tau fibril FP: -6.3%; PLK1 PBD inh: -4.6%; VDR inhibitor: -22.4%; Sfp inh: 50.1µM*; Tau ThT inhib: inconclusive; Tau fluor counter: -10.3%

How did N#CC(=Cc1ccc(-c2ccccc2)cc1)C(=O)c1ccccc1 do in these assays?
PLK1 PBD inh: 1.5µM*

What do the screens show for `N#C/C(=C\c1ccc(O)c([N+](=O)[O-])c1)C(=O)NCc1ccccc1`?
Tau fibril FP: 9.2%; PLK1 PBD inh: -3.7%; VDR inhibitor: -15.0%; Sfp inh: -19.1%; Tau ThT inhib: 15.8µM*; Tau fluor counter: -9.1%

Results for COc1ccc(-c2nc(-c3ccccc3)c(-c3cccs3)[nH]2)cc1OC ?
Tau fibril FP: inconclusive; PLK1 PBD inh: 2.8%; VDR inhibitor: 4.3%; Sfp inh: 7.0%; Tau ThT inhib: inconclusive; Tau fluor counter: 14.1µM*[quencher]

Results for O=S(=O)(c1ccc(F)cc1)N1CCN(CC(O)COc2ccccc2F)CC1 (stereo not drawn) ?
PLK1 PBD inh: 6.3%; VDR inhibitor: 1.9%; Sfp inh: 56.2µM*

How did COc1ccccc1C1Nc2c(sc3nc(C)cc(C)c23)C(=O)N1c1ccccc1 (stereo not drawn) do in these assays?
Tau fibril FP: 4.1%; VDR inhibitor: 6.3%; Tau ThT inhib: -8.7%; Tau fluor counter: -29.7%

What do the screens show for `COCCCn1c(O)c(/C=C2\N=C(C#N)C(=Nc3ccc(C)cc3)O2)sc1=S`?
Tau fibril FP: inconclusive; PLK1 PBD inh: 9.8%; VDR inhibitor: -0.9%; Sfp inh: 12.6µM*; Tau ThT inhib: 11.2µM*; Tau fluor counter: inconclusive

What do the screens show for `COc1cc(NC(=O)CSc2ccc(-c3sc(C)nc3C)nn2)cc(OC)c1`?
Tau fibril FP: -3.8%; VDR inhibitor: 7.8%; Tau ThT inhib: inconclusive; Tau fluor counter: -24.2%

How did COc1cccc(NC(=O)c2ccc(-c3ccc([N+](=O)[O-])cc3)o2)c1 do in these assays?
Tau fibril FP: 14.7%; PLK1 PBD inh: -12.7%; VDR inhibitor: 1.3%; Sfp inh: 20µM*; Tau ThT inhib: inconclusive; Tau fluor counter: inconclusive

How did CCNC(=S)N/N=C/c1ccc(F)cc1 do in these assays?
Tau fibril FP: 4.6%; Sfp inh: -1.3%; Tau ThT inhib: 1.2%; Tau fluor counter: 4.5%

What do the screens show for `COc1ccccc1[C@H]1C(c2cccc(C)c2)=NN(c2ccccc2)[C@@H]1CO`?
Tau fibril FP: inconclusive; PLK1 PBD inh: -17.4%; VDR inhibitor: -21.2%; Sfp inh: 12.5%; Tau ThT inhib: -19.6%[81.4 µM]; Tau fluor counter: inconclusive

How did COc1ccc(-n2c(-c3cnccn3)n[nH]c2=S)cc1 do in these assays?
Tau fibril FP: -6.1%; PLK1 PBD inh: -6.3%; VDR inhibitor: -8.6%; Sfp inh: 50.1µM*; Tau ThT inhib: 2.0%; Tau fluor counter: 4.4%

What do the screens show for `Brc1ccc(-c2nc3c4ccccc4ccn3c2Cc2ccccc2)cc1`?
PLK1 PBD inh: 4.4%
